According to the supplement of paper PMC9877034:
Counter-ions that a name gives are not always drawn. The full ranking holds about 1,000 compounds; the median of “cFRET/donor change relative to DMSO, normalised to beta-lapachone positive control (supercomplex I-IV assembly)” is about 0.18, and the lowest 2% start at about -1. What follows is part of a selection rich in the lowest values, with near analogues and random picks from the rest.

test system: C2C12 (NDUFB8-AcGFP / COX8A-DsRed-Monomer FRET reporter); assay: cFRET/donor change relative to DMSO, normalised to beta-lapachone positive control (supercomplex I-IV assembly) (fraction of beta-lapachone effect); higher = more respiratory supercomplex assembly; conditions: 40 µM; 24 h
Procedure: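 Cells were treated with 40 uM compound for 24 h and imaged on an IN Cell Analyzer 6000. Corrected FRET was divided by donor signal (cFRET/donor) and measured in two replicate experiments. The score is (mean cFRET/donor of compound - mean DMSO) / (mean beta-lapachone 40 uM - mean DMSO). Compounds flagged for prominent cell death, abnormal morphology or decreased cell number were excluded.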

Row | SMILES | cFRET/donor change
1 | CC(C)(C=O)Cc1cc(C(C)(C)C)c(O)c(C(C)(C)C)c1 | 0.29
2 | NCCCCN [Putrescine dihydrochloride] | 0.0353
3 | O=C(CCc1ccncc1)NNC(=O)N1Cc2ccccc2Oc2ccc(Cl)cc21 | 0.597
4 | NC(C(=O)O)C(O)C(=O)O (racemic) [DL-threo-beta-hydroxyaspartic acid] | -0.112
5 | N[C@@H]1[C@H]2CN(c3nc4c(cc3F)c(=O)c(C(=O)O)cn4-c3ccc(F)cc3F)C[C@@H]12 [Trovafloxacin mesylate] | 0.3
6 | CN(C)C[C@H](O)Cn1c2ccc(Br)cc2c2cc(Br)ccc21 (racemic) [Wiskostatin] | 0.951
7 | Cn1c(=O)c(-c2c(Cl)cccc2Cl)cc2cnc(Nc3ccc(N4CCOCC4)cc3)nc21 | -0.227
8 | Cc1nc(C#Cc2cccnc2)cs1 [MTEP hydrochloride] | 0.691
9 | O=C(NOCC1CC1)c1cc(Br)c(F)c(F)c1Nc1ccc(I)cc1Cl | 0.176
10 | CCOC(=O)[C@@H](N)Cc1ccc(O)c(O)c1 [L-Dopa ethyl ester] | -0.101
11 | Cc1cc(C)c(/C=C2\C(=O)Nc3ccccc32)[nH]1 | -2.59
12 | O=C1c2c(O)cc(O)cc2O[C@H](c2ccc(O)c(O)c2)[C@H]1O (racemic) [(±)-Taxifolin] | 0.226
13 | CN(c1ccccc1CNc1nc(Nc2ccc3c(c2)CC(=O)N3)ncc1C(F)(F)F)S(C)(=O)=O | 0.036
14 | NS(=O)(=O)C#Cc1ccccc1 [Pifithrin-mu] | 0.551
15 | O=C1CCC(c2ccc(-n3ccnc3)cc2)=NN1 [Imazodan] | 0.0699
16 | CN1C2CCCC1CC(NC(=O)c1nn(C)c3ccccc13)C2 (stereo not drawn) [Granisetron hydrochloride] | 0.333
17 | CS(=O)(=O)c1ccc(-n2nc(C(F)(F)F)cc2-c2ccc(F)cc2)cc1 | 0.187
18 | C[C@H](c1ccc(F)cc1CCCC(=O)O)N(c1cc(F)ccc1F)S(=O)(=O)c1ccc(Cl)cc1 | 0.476
19 | O=C(O)c1cc(=O)c2ccccc2[nH]1 [Kynurenic acid] | -0.161
20 | Cc1cc(NC2CCCCC2)nc(-n2nc(C)cc2C)n1 | 0.569
21 | COc1ccc2c(c1)CC[C@@H]1[C@@H]2CC[C@]2(C)[C@@H](NCCCCCCN3C(=O)CCC3=O)CC[C@@H]12 | 0.325
22 | O=C(Nc1cc(C(F)(F)F)cc(C(F)(F)F)c1)Nc1c(Br)cc(Br)cc1-c1nn[nH]n1 | 1.37
23 | CCCc1nn(C)c2c(=O)[nH]c(-c3cc(S(=O)(=O)N4CCN(C)CC4)ccc3OCC)nc12 [Sildenafil citrate salt] | 0.123
24 | OC[C@H]1O[C@H]([S-])[C@H](O)[C@@H](O)[C@@H]1O.[Au+] [Aurothioglucose] | -0.0527
25 | Cc1cc(Nc2ncc3cc(-c4c(Cl)cccc4Cl)c(=O)n(C)c3n2)ccc1F | -0.253
26 | COc1cc2nc(N3CCCN(C)CC3)nc(NC3CCN(Cc4ccccc4)CC3)c2cc1OC | 0.186

Row | SMILES | cFRET/donor change
27 | CN(CCOc1ccc(NS(C)(=O)=O)cc1)CCc1ccc(NS(C)(=O)=O)cc1 [Dofetilide] | 0.532
28 | Cn1c(=O)c2nc[nH]c2n(C)c1=O [Theophylline] | 0.334
29 | CC(N)(Cc1ccc(O)cc1)C(=O)O (racemic) [DL-alpha-Methyl-p-tyrosine] | -0.224
30 | CS(=O)(=O)c1cccc(CNc2nc(Nc3ccc4c(c3)CCC(=O)N4)ncc2C(F)(F)F)c1 | 2
31 | Nc1nc(=O)c(Br)c(-c2ccccc2)[nH]1 [Bropirimine] | -0.0226
32 | CN1Cc2sccc2C(c2ccc(O)c(O)c2)C1 (stereo not drawn) | 0.596
33 | Nc1cc2c(ncn2CCOCP(=O)(O)O)c(=O)[nH]1 [PMEG hydrate] | 0.0365
34 | CO[C@H]1C[C@@H]2CC[C@@H](C)[C@@](O)(O2)C(=O)C(=O)N2CCCC[C@H]2C(=O)O[C@H]([C@H](C)C[C@@H]2CC[C@@H](OC(=O)C(C)(CO)CO)[C@H](OC)C2)CC(=O)[C@H](C)/C=C(\C)[C@@H](O)[C@@H](OC)C(=O)[C@H](C)C[C@H](C)/C=C/C=C/C=C/1C [Temsirolimus] | -0.55
35 | NS(=O)(=O)c1nn2cc(-c3ccccc3)nc2s1 | -0.298
36 | NS(=O)(=O)c1cc2c(cc1Cl)N=CNS2(=O)=O [Chlorothiazide] | 0.223
37 | CCOC(=O)[C@H](CCc1ccccc1)N[C@@H](C)C(=O)N1[C@H](C(=O)O)C[C@H]2CCCC[C@@H]21 [Trandolapril] | -0.23
38 | CC[C@H]1OC(=O)[C@H](C)[C@@H](O[C@H]2C[C@@](C)(OC)[C@@H](O)[C@H](C)O2)[C@H](C)[C@@H](O[C@@H]2O[C@H](C)C[C@H](NC)[C@H]2O)[C@](C)(O)C[C@@H](C)CN(C)[C@H](C)[C@@H](O)[C@]1(C)O | 0.325
39 | CC(C)(C)NC(=O)[C@@H]1CN(Cc2cccnc2)CCN1C[C@@H](O)C[C@@H](Cc1ccccc1)C(=O)N[C@H]1c2ccccc2C[C@H]1O [Indinavir sulfate salt hydrate] | 0.0944
40 | COC(=O)C(C)(N)Cc1ccc(O)cc1 (racemic) [alpha-Methyl-DL-tyrosine methyl ester hydrochloride] | 0.302
41 | CN1Cc2c(N)cccc2C(c2ccccc2)C1 (stereo not drawn) [Nomifensine maleate] | -0.996
42 | COc1cc(NS(C)(=O)=O)ccc1Nc1c2ccccc2nc2ccccc12 [Amsacrine hydrochloride] | 0.257
43 | CCCCS(=O)(=O)N[C@@H](Cc1ccc(OCCCCC2CCNCC2)cc1)C(=O)O [Tirofiban hydrochloride monohydrate] | 0.174
44 | COc1ccc(CCNc2nc(N3CCc4cc(OC)c(OC)cc4C3)c3cc(OC)c(OC)cc3n2)cc1OC | 0.14
45 | NCC=CC(=O)O (stereo in doubt) [cis-4-Aminocrotonic acid] | 0.532
46 | CC(C)c1c(C(=O)Nc2ccccc2)c(-c2ccccc2)c(-c2ccc(F)cc2)n1CC[C@@H](O)C[C@@H](O)CC(=O)O [Atorvastatin calcium salt trihydrate] | -0.0539
47 | CC(N)=NCCCC[C@H](N)C(=O)O [L-N6-(1-Iminoethyl)lysine hydrochloride] | -0.0938
48 | CN(CCCOc1ccc(Cc2ccccc2)cc1)CCC(=O)O | 0.52
49 | CCCOc1ccccc1-c1nc2[nH]nnc2c(=O)[nH]1 [Zaprinast] | 0.225
50 | Cc1cc2c(cc1Cl)N(C(=O)Nc1cccc3ncccc13)CC2 | -0.136
51 | CCOC(=O)[N-]c1c[n+](N2CCOCC2)no1 [Molsidomine] | 0.0144
52 | CC[C@@]1(O)C(=O)OCc2c1cc1n(c2=O)Cc2cc3c(CN(C)C)c(O)ccc3nc2-1 [Topotecan hydrochloride hydrate] | -3.92

Row | SMILES | cFRET/donor change
53 | C=CC1=C(C)c2cc3[nH]c(cc4nc(cc5[nH]c(cc1n2)c(C)c5CCC(=O)O)C(CCC(=O)O)=C4C)c(C)c3C=C [Protoporphyrin IX disodium] | 3.12
54 | O=C(CCSCc1ccco1)NNC(=O)N1Cc2ccccc2Oc2ccc(Cl)cc21 | 0.36
55 | O=C1/C(=C/c2cccs2)CC/C1=C\c1cccs1 | 0.584
56 | N#CC(=C(/N)Sc1ccccc1N)/C(C#N)=C(/N)Sc1ccccc1N | 1.14
57 | COc1cccc(OC)c1-c1cc(C(=O)NC2(C(=O)O)C3CC4CC(C3)CC2C4)nn1-c1ccc(C(=O)N(C)CCCN(C)C)cc1C(C)C (stereo not drawn) | 0.153
58 | N=C(N)NCCCCN [Agmatine sulfate] | 0.125
59 | O=C1N=C(O)NC1(c1ccccc1)c1ccccc1 [Phenytoin sodium] | 0.149
60 | COc1ccc(/C=C/c2nc(NCCCN(C)C)c3ccccc3n2)cc1 | 0.418
61 | NC(=S)c1ccc[n+]([C@@H]2O[C@@H](COP(=O)([O-])OP(=O)(O)OC[C@H]3O[C@@H](n4cnc5c(N)ncnc54)C(OP(=O)(O)O)[C@H]3O)C(O)C2O)c1 (stereo partly drawn) [Thio-NADP sodium] | -0.317
62 | CCCCN(CC)c1nc(C)nc2c1c(C)cn2-c1c(C)cc(C)cc1C | 0.353
63 | O=c1cc(-c2ccccc2)[nH]c2nc(Cl)ccc12 [7-Chloro-4-hydroxy-2-phenyl-1,8-naphthyridine] | -1.98
64 | CO[C@H]1O[C@@H]2O[C@@]3(C)CC[C@H]4[C@H](C)CC[C@@H]([C@H]1C)[C@@]24OO3 [Artemether] | 0.954
65 | NCCS(=O)(=O)O [Taurine] | -0.02
66 | CN(C)C(=O)[C@H](O)[C@H](Cc1ccccc1)NC(=O)c1cc2cc(Cl)ccc2[nH]1 | 0.332
67 | COCCOc1cc2ncnc(Cl)c2cc1OCCOC | 0.0633
68 | O=P(O)(O)C(O)(Cn1ccnc1)P(=O)(O)O [Zoledronic acid monohydrate] | 0.239
69 | O=C1OC(=O)[C@H]2[C@@H]1[C@@H]1CC[C@H]2O1 [Norcantharidin] | 0.251
70 | CC(=O)/C=C1/C(=O)N(C)c2ccccc21 [Supercinnamaldehyde] | 0.0218
71 | CC[N+](CC)(CC)CCOc1ccc(/C=C/c2ccccc2)cc1 | 0.391
72 | COCCOc1cc2nc[nH]c(=O)c2cc1OCCOC | 0.343
73 | Cn1cnc([N+](=O)[O-])c1Sc1ncnc2[nH]cnc12 [Azathioprine] | 0.496
74 | O=C1c2ccccc2C(=O)c2c(NCCc3ccc(O)cc3)ccc(NCCc3ccc(O)cc3)c21 | -1.29
75 | COc1cc(/C=C/C(=O)N2CCC=CC2=O)cc(OC)c1OC [Piperlongumine] | -0.315
76 | NCCC[C@](N)(C(=O)O)C(F)F (racemic) [DL-alpha-Difluoromethylornithine hydrochloride] | 0.232
77 | C[C@@H](O)[C@H]1C(=O)N2C(C(=O)O)=C(SCCNC=N)C[C@H]12 [Imipenem monohydrate] | 0.461
78 | Cc1[nH]c(=O)c(C#N)cc1-c1ccc2nccn2c1 [Olprinone hydrochloride] | 0.211
